Assay outcomes: PubChem, National Center for Advancing Translational Sciences (NCATS)
This excerpt belongs to a sample that is enriched for hits.
Pin1 inhibitor: qHTS Assay to Find Inhibitors of Pin1 | Peptidyl-prolyl cis-trans isomerase NIMA-interacting 1 (Homo sapiens), Q13526 | Pin1 FP peptide displacement, HiFluor488, 10 min | Potency, µM (top dose mostly 115 µM), actives largely listed as inhibitors | hit rate 0.009% among 390,000 | AID 504891, 2011; active means well fitted inhibition curve with a large enough effect in the polarisation, with a control signal flat, not every such curve was filed as active; inconclusive means small, poorly fitted or top-dose-only effect, or effect the other way, or a change in a side signal; inactive means no such curve, though single readings can be large or run the other way; the % refers to the polarisation
Target sequence (Q13526 whole entry, looked up): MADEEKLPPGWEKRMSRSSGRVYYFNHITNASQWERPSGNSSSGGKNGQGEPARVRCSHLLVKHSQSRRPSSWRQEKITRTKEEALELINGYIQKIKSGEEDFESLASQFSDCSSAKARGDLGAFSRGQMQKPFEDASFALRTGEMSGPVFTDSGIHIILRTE
PI4K2A inh: qHTS for small molecular inhibitors of PI4K2A. AID 1346378, 2018. Phosphatidylinositol 4-kinase type 2-alpha (Homo sapiens), Q9BTU6. activity change, negative = inhibition, % at 76.9 µM. purified PI4K2A, ADP-Glo luminescence, 1 h; hits give low values. hit rate 0.13% among 420,000; in the data active means activity change below about -50%; inconclusive means mostly about -30% to -49%
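ADP-Glo luminescence measured ADP generated by PI4K2A enzyme (4 ug/mL before mixing) with 1.2 mM PI substrate (pre-mix) and 300 microM ATP (pre-mix). Tris pH7.5 buffer with MgCl2, Triton X-100; 1 h reaction at ambient temperature.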
PI5P4Ka inh: qHTS for Inhibitors of phosphatidylinositol 5-phosphate 4-kinase (PI5P4K); PI5P4Kalpha enzyme, ADP-Glo luminescence, 60 min; hits give low values; hit rate 1.2% among 330,000; Phosphatidylinositol 5-phosphate 4-kinase type-2 alpha (Homo sapiens), P48426; max response, %; active means max response of -50% or lower; inconclusive means between -30% and -50%; inactive means -30% or higher; further: value at the top dose of about 77 µM
Target sequence (P48426 whole entry, looked up): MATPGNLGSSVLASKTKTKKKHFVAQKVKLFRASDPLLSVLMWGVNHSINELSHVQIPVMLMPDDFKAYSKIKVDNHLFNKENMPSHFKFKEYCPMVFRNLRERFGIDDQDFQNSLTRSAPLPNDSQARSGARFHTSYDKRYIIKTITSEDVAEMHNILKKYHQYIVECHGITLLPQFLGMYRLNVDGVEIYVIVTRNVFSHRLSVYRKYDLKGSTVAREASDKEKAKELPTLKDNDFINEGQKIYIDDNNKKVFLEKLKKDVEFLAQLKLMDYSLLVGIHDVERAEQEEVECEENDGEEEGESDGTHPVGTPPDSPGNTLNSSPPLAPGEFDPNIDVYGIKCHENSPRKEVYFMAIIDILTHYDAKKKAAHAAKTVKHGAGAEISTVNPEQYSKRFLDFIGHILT
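Enzyme plus substrate dispensed, test compounds pinned in, then ATP (5 microM final) added. After 60 min at RT, ADP-Glo reagent 1 for 45 min and reagent 2 for 30 min preceded luminescence imaging.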
Tb PGK inh: qHTS Assay to Find Inhibitors of Phosphoglycerate Kinase | Phosphoglycerate kinase, glycosomal (Trypanosoma brucei brucei), P07378 | PGK/GAPDH coupled, Kinase-Glo luminescence, 60 min | Potency, µM (highest dose often 57.5 µM), usual class: inhibitors | hit rate 0.043% among 380,000 | AID 602233, 2012; active means well fitted inhibition curve with a large enough effect; inconclusive means small, poorly fitted or top-dose-only effect; inactive means no such curve, though single readings can be large or run the other way; further: nearly all actives have a fitted effect of over 60% in size
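Luminescent ATP detection (Kinase-Glo Plus) follows a 60-minute room-temperature incubation, with wells lacking PGK as controls. Buffer: 100 mM TEA (pH 7.6), 5 mM MgCl2, 0.01% Tween-20. Coupling enzyme GAPDH (100 nM final) supplies unstable 1,3-BPG in-well.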
Hits are given with their value; . = inactive; ? = inconclusive; / = not tested or not shown; ! = not active in a repeat.

SMILES	Pin1 inhibitor	PI4K2A inh	PI5P4Ka inh	Tb PGK inh
Cc1cc2c(s1)c1cnn(Cc3cc(F)cc(F)c3F)c(=O)c1n2C	.	/	/	/
CN(CCOC(=O)/C=C/c1ccco1)Cc1ccccc1	?	.	.	11µM
C=CCc1cc(/C=C/c2nc(O)c([N+](=O)[O-])c(=O)[nH]2)cc(OC)c1O	?	.	-64	.
COCCNC(=O)/C(C#N)=C/c1ccc(O)cc1	.	-69.3	?	?
Cc1cc(O)c(C(=O)/C=C/c2ccc(C(C)C)cc2)c(=O)o1	?	.	-63	.
O=c1c2ccccc2sn1-c1nccs1	.	.	-81	.
O=C(CSc1nnc(-c2ccncc2)n1-c1ccccc1Cl)Nc1ccc(C(=O)O)cc1	.	.	-65.0	.
CCCOc1ccc(/C=C/c2[nH]c(=O)[nH]c(=O)c2[N+](=O)[O-])cc1OCC	?	.	.	.
Cc1ccc(N(C)S(=O)(=O)c2ccc3c(c2)CCC(=O)N3)cc1C	.	/	/	/
N#Cc1nc(Nc2ccc(F)cc2)nc(NC2CCCC2)n1	.	/	/	/
COC(=O)c1cc2oc3ccccc3c2n1Cc1nc(-c2ccccc2Cl)oc1C	.	.	/	.
CC(=O)c1cc2ccccc2s1	/	.	/	/
COc1cc(/C=N/NC(=O)C(Cc2c[nH]c3ccccc23)NC(=O)OCc2ccccc2)cc([N+](=O)[O-])c1O (centres undefined)	/	.	-79.1	.
COc1cc(/C=C2\SC(=O)N(c3ccccc3Cl)C2=O)cc([N+](=O)[O-])c1O	.	.	-53	.
NC(=O)C1CCN(c2nccc(-c3ccc4c(c3)OCCO4)n2)CC1	.	/	/	/
CN(C)C(=S)Nc1cccc(-c2n[nH]c(=S)o2)c1	.	.	.	.
Cc1ccc(-c2nc(-c3ccccn3)no2)cc1	.	-75	?	?
CCN(CC)C(=O)CSc1nc2ccccc2c(=O)n1-c1cccc(OC)c1	.	.	.	.
COC(=O)C1=C(C)N(CCCC(=O)O)C(=O)NC1c1cccs1 (centres undefined)	.	.	-73	.
NS(=O)(=O)c1ccc(N/N=C/c2ccccc2C(=O)O)c([N+](=O)[O-])c1	.	.	.	.
Cc1ccc(-c2csc3ncnc(SCC(=O)O)c23)cc1	.	.	-70.1	.
O=C1C=CC(=Nc2cccc3c2C(=O)c2ccccc2-3)O1	?	.	.	.
Cc1cccc(C(=O)N/N=C/c2coc3ccccc3c2=O)c1	.	.	?	.
C=CCNC(=O)CSc1nc2sccc2c(=O)n1-c1ccccc1	?	.	-60	.
N#Cc1nc(Nc2ccc(-c3ccccc3)cc2)nc(NC2CCCC2)n1	.	/	/	/
SMILES	Pin1 inhibitor	PI4K2A inh	PI5P4Ka inh	Tb PGK inh
Cc1ccc(/C=C/C(=O)N2CCc3ccccc32)o1	?	.	-75	.
O=C(CCCCn1ccc(=O)[nH]c1=O)Nc1ccc(C(=O)O)c(O)c1	.	.	-71	.
COc1ccc(NC(=O)c2cc([N+](=O)[O-])ccc2O)cc1	.	-63	.	?
CCN(CC)CC(=O)OCC(=O)[C@@]1(O)CC[C@H]2[C@@H]3CCC4=CC(=O)CC[C@]4(C)[C@H]3[C@@H](O)C[C@@]21C	/	.	/	/
CCOc1ccc(NC(=O)/C(C#N)=C/c2ccc(N3CCCC3)c(C)c2)cc1	?	.	.	.
CCCCn1c(O)c(/C=C/C=C/C=Nc2ccccc2)sc1=S	.	.	?	.
O=C(CNC(=O)c1ccccc1Cl)OC(C(=O)Nc1cc(C(F)(F)F)ccc1Cl)c1ccccc1 (centres undefined)	.	/	/	/
CCOC(=O)C1=C(C)N(CCCC(=O)O)C(=O)NC1c1cccc(OC)c1 (centres undefined)	.	.	?	.
COc1cc(/C=C/c2nc3ccccc3c(=O)[nH]2)cc(Br)c1O	.	.	.	.
O=C(COc1cccnc1[N+](=O)[O-])Nc1c(Cl)cccc1Cl	.	.	.	.
Cc1cc2c(s1)c1cnn(Cc3ccc(C)c(F)c3F)c(=O)c1n2C	.	/	/	/
COc1cc(C2Nc3ccccc3C(=O)N2Cc2ccccc2)ccc1OCc1ccc(NC(C)=O)cc1 (centres undefined)	.	/	/	/
O[C@@H](COc1cccc2ncccc12)CN1CCN(C2c3ccccc3[C@@H]3[C@H](c4ccccc42)C3(F)F)CC1 (some centres undefined)	/	.	/	/
COc1cccc(N2CCN(CC(=O)NCc3ccccc3C)CC2)c1	/	.	/	/
O=c1[nH]c(/C=C\c2ccc(O)c(Cl)c2)nc(O)c1[N+](=O)[O-]	.	.	-97	.
Cc1ccc(/C=C/c2nc3ccccc3n2S(=O)(=O)c2ccc(Br)cc2)cc1	.	-63.5	/	.
COc1ccc(C2c3c(n(CCc4ccccc4)cnc3=N)Oc3ccc4ccccc4c32)cc1OC (centres undefined)	.	/	/	/
CCn1c(O)c(/C=C/C=C/C=Nc2ccccc2)sc1=S	.	.	-63	.
Cc1cc(C)cc(Cn2ncc3c4sc(C)cc4n(C)c3c2=O)c1	.	/	/	/
CCOc1cccc(C(=O)NC(=S)Nc2ccc(Cl)cc2C(=O)O)c1	.	.	-60	.
COc1cc(-n2nc(C)c3c2OC(N)=C(C#N)C3c2ccccc2)c(Cl)c(Br)c1O (centres undefined)	.	.	-56.8	.
O=C(CCC1CCN(Cc2ccccc2)CC1)c1ccc2c(c1)NCCCC2	/	.	/	/
COc1cccc(C2c3c(ncn(CCCN4CCOCC4)c3=N)Oc3ccc4ccccc4c32)c1 (centres undefined)	.	/	/	/
CC(C)(C)c1cc(C=O)cc(C(C)(C)C)c1O	/	.	/	/
COc1ccc(C(=O)Nc2noc3ccccc23)cc1	.	-73	/	/
SMILES	Pin1 inhibitor	PI4K2A inh	PI5P4Ka inh	Tb PGK inh
CC(C)(C)c1cc(=O)n(-c2ccccc2)[nH]1	?	-54	.	.
Cn1c(CSCc2ccccc2)nnc1SCC(=O)Nc1ccc(C(=O)O)cc1	.	.	-73.0	.
O=C(O)[C@@H](O)[C@H](O)[C@H](O)[C@@H](O)C(=O)O	/	.	/	/
N#CCC(=O)Nc1ccc(C(=O)OCC(=O)N=c2sccn2Cc2ccccc2Cl)cc1	?	.	-52.7	.
COc1ccc(N=C2NC(=O)/C(=C\c3ccco3)S2)cc1	?	.	-58.7	.
O=C(O)c1ccccc1NS(=O)(=O)c1ccc(NN=Cc2cccc(Cl)c2)c([N+](=O)[O-])c1	/	.	-65.9	?
CN(CCC#N)C(=O)COC(=O)c1c2c(nc3ccccc13)/C(=C\c1ccco1)CC2	?	-51.7	?	.
COc1cc(/C=C(\C#N)c2nc3ccccc3s2)cc([N+](=O)[O-])c1O	?	.	-72	?
Cc1c(-c2ccc(O)cc2)n(Cc2ccc(OCCN3CCCCCC3)cc2)c2ccc(O)cc12	/	.	/	/
COc1ccc(OC)c(N2C(=O)[C@@H]3C(c4ccccc4Cl)=NO[C@@H]3C2=O)c1	/	.	-66	13µM
COc1cccc(C(c2c(C)[nH]n(-c3ccccc3)c2=O)c2c(C)[nH]n(-c3ccccc3)c2=O)c1O	.	-51	.	.
Nc1ccc2cccc(O)c2c1	?	.	-80	.
